Assay results reported in PubChem BioAssay (Tox21).
A number with no mark means an inactive call. Results filed as inconclusive are left out. Where a call stands in place of a potency, no number is given. Calls of active or inactive are those of the source. Unless noted, calls follow the shape of the dose curve; as a rule, active = well fitted curve in the direction sought with a large enough effect in the repeat runs; inconclusive = weak or mixed curves; inactive = no such curve, though single readings can be large; an effect the other way counts as inactive or inconclusive.

Legend:
[1] = biological target: Luciferin 4-monooxygenase (Photinus pyralis) (UniProt P08659); test: qHTS assay to identify small molecule inhibitors of firefly luciferase (AID 1224835); also: nearly all actives have a fitted effect of over 25% in size; also: potency is read from the fitted curve at half-maximal effect
Luciferin 4-monooxygenase (Photinus pyralis), sequence (P08659 whole entry, looked up): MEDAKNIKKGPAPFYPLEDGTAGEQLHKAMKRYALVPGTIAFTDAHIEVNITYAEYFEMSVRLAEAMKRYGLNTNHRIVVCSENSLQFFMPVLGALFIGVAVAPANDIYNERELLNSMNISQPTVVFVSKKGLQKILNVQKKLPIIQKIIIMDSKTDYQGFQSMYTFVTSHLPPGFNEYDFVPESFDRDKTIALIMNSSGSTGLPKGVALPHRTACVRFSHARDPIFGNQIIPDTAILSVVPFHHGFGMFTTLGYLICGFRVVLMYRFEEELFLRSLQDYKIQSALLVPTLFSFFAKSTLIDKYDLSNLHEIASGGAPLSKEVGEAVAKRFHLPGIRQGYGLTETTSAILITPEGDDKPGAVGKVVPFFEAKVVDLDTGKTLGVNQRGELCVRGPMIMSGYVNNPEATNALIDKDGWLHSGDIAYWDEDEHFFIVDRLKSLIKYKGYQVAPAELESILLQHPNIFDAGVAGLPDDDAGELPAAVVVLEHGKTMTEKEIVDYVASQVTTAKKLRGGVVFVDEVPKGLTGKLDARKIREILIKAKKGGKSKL
How it was run: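 Biochemical qHTS: compounds run as interplate titrations against purified firefly enzyme, with D-luciferin and ATP each at its KM concentration. Light output recorded by CCD imaging.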

[2] = qHTS assay to identify small molecule agonists of the constitutive androstane receptor (CAR) signaling pathway - cell viability counter screen (AID 1224836); also: nearly all actives have a fitted effect of over 45% in size; also: potency is read from the fitted curve at half-maximal effect
How it was run: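 Double-stable HepG2 hepatoma cells (hCAR plus CYP2B6-2.2kb) are treated for 23 h at 37 C with test compounds in 15-point concentration series. PK11195 at 0.75 uM final is co-added. Cell viability is quantified by CellTiter-Fluor.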

[3] = qHTS assay to identify small molecule antagonists of the constitutive androstane receptor (CAR) signaling pathway - cell viability counter screen (AID 1224837); also: nearly all actives have a fitted effect of over 45% in size; also: potency is read from the fitted curve at half-maximal effect
How it was run: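 Cytotoxicity counter-screen: CellTiter-Fluor fluorescence after 23 h compound exposure (15-point qHTS) in double-stable HepG2-CYP2B6-hCAR cells, with 50 nM CITCO added.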

[4] = biological target: Nuclear receptor subfamily 1 group I member 3 (Homo sapiens) (UniProt Q14994); test: qHTS assay to identify small molecule antagonists of the constitutive androstane receptor (CAR) signaling pathway (AID 1224838);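 also: HepG2 cells stably expressing hCAR with CYP2B6 luciferase reporter stimulated by CITCO; nearly all actives have a fitted effect of over 40% in size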; also: potency is read from the fitted curve at half-maximal effect
Nuclear receptor subfamily 1 group I member 3 (Homo sapiens), sequence (Q14994 whole entry, looked up): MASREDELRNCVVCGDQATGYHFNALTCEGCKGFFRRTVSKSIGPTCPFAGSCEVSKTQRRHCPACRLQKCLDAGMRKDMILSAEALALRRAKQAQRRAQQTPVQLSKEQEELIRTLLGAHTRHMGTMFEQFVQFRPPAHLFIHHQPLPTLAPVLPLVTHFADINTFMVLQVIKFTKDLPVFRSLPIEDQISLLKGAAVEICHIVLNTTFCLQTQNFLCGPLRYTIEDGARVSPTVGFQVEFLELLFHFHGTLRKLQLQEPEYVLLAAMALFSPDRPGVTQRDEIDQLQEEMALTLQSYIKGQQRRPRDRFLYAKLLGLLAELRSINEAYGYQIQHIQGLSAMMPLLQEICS
How it was run: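 Antagonism measured as luciferase signal (ONE-Glo, 30 min, room temperature) in CAR-stimulated cells: HepG2-CYP2B6-hCAR double-stable line exposed 24 hr at 37 C to compound in a 15-point series plus 50 nM CITCO.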

[5] = biological target: Nuclear receptor subfamily 1 group I member 3 (Homo sapiens) (UniProt Q14994); test: qHTS assay to identify small molecule agonists of the constitutive androstane receptor (CAR) signaling pathway (AID 1224839); also: nearly all actives have a fitted effect of over 15% in size; also: potency is read from the fitted curve at half-maximal effect;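 as to activation: HepG2 cells stably carrying human CAR and a CYP2B6 luciferase reporter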
How it was run: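 Readout: firefly luciferase luminescence via ONE-Glo. System: HepG2 double-stable for hCAR and CYP2B6-2.2kb. Conditions: 15-point compound titration, PK11195 at 0.75 uM final, 24 h incubation.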

[6] = qHTS assay to identify small molecule antagonists of the estrogen related receptor signaling pathway with the pleiotropic PPARgamma coactivator (PGC) from Tox21 10K library - cell viability counter screen (AID 1224840; active = well fitted cell-killing curve with a large enough effect in the repeat runs, not every such curve was filed as active; also: nearly all actives have a fitted effect of over 40% in size; also: potency is read from the fitted curve at half-maximal effect)
How it was run: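 Counter-screen for cytotoxicity: after 17.5 h compound exposure at 37 C, CellTiter-Fluor reagent added to PGC/ERR cells for 30 min and fluorescence read. Cells were seeded at 2,000 per well 6 h before dosing.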

[7] = biological target: Thyrotropin receptor (Homo sapiens) (UniProt P16473); test: qHTS assay to identify small molecule agonists of the thyroid stimulating hormone receptor (TSHR) signaling pathway (AID 1224843; calls by dose curve; also: nearly all actives have a fitted effect of over 45% in size)
Thyrotropin receptor (Homo sapiens), sequence (P16473 whole entry, looked up): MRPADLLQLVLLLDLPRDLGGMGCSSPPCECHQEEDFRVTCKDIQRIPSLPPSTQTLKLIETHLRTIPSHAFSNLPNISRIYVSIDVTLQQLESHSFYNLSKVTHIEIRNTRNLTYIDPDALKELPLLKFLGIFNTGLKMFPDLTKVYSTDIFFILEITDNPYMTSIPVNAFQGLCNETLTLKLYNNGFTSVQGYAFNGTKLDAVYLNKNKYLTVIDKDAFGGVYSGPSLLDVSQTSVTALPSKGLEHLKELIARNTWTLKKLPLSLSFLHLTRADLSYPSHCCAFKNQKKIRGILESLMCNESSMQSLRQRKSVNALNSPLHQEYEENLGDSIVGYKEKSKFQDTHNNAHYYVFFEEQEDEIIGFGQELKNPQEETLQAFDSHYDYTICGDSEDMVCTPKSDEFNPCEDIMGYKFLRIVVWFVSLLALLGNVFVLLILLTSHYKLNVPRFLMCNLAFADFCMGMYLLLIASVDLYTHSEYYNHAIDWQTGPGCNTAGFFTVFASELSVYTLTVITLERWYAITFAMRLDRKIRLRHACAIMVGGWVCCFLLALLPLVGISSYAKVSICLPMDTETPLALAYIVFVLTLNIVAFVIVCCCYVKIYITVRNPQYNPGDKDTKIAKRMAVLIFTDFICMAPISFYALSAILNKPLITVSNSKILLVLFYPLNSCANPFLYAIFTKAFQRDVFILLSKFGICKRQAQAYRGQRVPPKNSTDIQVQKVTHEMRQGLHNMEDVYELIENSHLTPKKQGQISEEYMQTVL
How it was run: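 Agonist-mode screen: TSHR HEK293 cells received test chemicals for half an hour at room temperature, then HTRF cAMP detection reagents for one hour prior to fluorescence measurement. Each chemical ran as a 15-concentration series, triplicated.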

[8] = qHTS assay to identify small molecule agonists of the hypoxia (HIF-1) signaling pathway - cell viability counter screen (AID 1224844; calls by dose curve; also: nearly all actives have a fitted effect of over 50% in size; also: potency is read from the fitted curve at half-maximal effect)
How it was run: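 Cytotoxicity measured by CellTiter-Glo ATP luminescence in the wells also read for beta-lactamase signal. Cells were HRE-bla ME-180 (2,000/well, 0.5% dialyzed FBS), exposed to compounds for 17 h at 37C.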

[9] = qHTS assay to identify small molecule agonists of H2AX (AID 1224845; active = well fitted activation curve with a large enough effect in the signal ratio in the repeat runs, not every such curve was filed as active; the % refers to the signal ratio)
How it was run: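 Wild-type CHO-K1 cells, plated overnight, exposed 3hr at 37C to 15 concentrations (0.76% DMSO final). Lysed, then HTRF anti-pH2AX (S139) cryptate and anti-H2AX-d2 antibodies, 24 hr room temperature; 665/620 nm emission read.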

[10] = qHTS assay to identify small molecule agonists of the hypoxia (HIF-1) signaling pathway (AID 1224846; active = well fitted activation curve with a large enough effect in the signal ratio in the repeat runs, not every such curve was filed as active; the % refers to the signal ratio)
How it was run: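 Compounds added to ME-180 cells carrying hypoxia-response-element beta-lactamase reporter (0.5% dialyzed FBS, 5 h preplating), 17 h at 37C; agonist activity detected by CCF4-AM B/G FRET read-out.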

[11] = qHTS assay to identify small molecule agonists of H2AX - cell viability counter screen (AID 1224847; calls by dose curve; also: nearly all actives have a fitted effect of over 30% in size; also: potency is read from the fitted curve at half-maximal effect)
How it was run: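 For this counter screen, overnight-attached CHO-K1 cells received test compounds (15 concentrations, 0.76% DMSO final); 3 hr later at 37C, CellTiter-Glo reagent was added and luminescence recorded after 30 min at room temperature.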

[12] = qHTS RealTime-Glo MT Cell Viability Assay in HepG2 cells - 24 hour (AID 1224867); also: nearly all actives have a fitted effect of over 50% in size; also: potency is read from the fitted curve at half-maximal effect
How it was run: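 HepG2 cells (600/well) were dispensed with RealTime-Glo reagents, incubated 5 h at 37 °C, then treated with compounds in DMSO for up to 40 h. Nonlytic NanoLuc luminescence reflecting viable cells was read at each stated time point.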

[13] = qHTS RealTime-Glo MT Cell Viability Assay in HEK293 cells - 32 hour (AID 1224868); also: nearly all actives have a fitted effect of over 50% in size; also: potency is read from the fitted curve at half-maximal effect
How it was run: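 HEK293 cells seeded with NanoLuc/prosubstrate reagent, rested 5 h at 37 C, then dosed and kept at 37 C up to 40 h. Nonlytic real-time luminescence from viable cells read at 0, 8, 16, 24, 32 and 40 h.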

[14] = A CellTox Green Cytotoxicity Assay to monitor cytotoxicity in HEK293 cells - 0 hour (AID 1224869); also: nearly all actives have a fitted effect of over 50% in size
How it was run: (§1)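 Fluorescence from a DNA-binding dye excluded by viable cells was measured repeatedly in the same HEK293 wells (600 cells/well) during continuous compound exposure at 37 C. Each assay gives one read point: 0, 8, 16, 24, 32 or 40 h.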

[15] = qHTS RealTime-Glo MT Cell Viability Assay in HepG2 cells - 40 hour (AID 1224870); also: nearly all actives have a fitted effect of over 50% in size; also: potency is read from the fitted curve at half-maximal effect
How it was run: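 HepG2 cells (600/well) mixed with RealTime-Glo MT reagent, settled 5 h at 37 C/5% CO2 before compound addition. Nonlytic NanoLuc luminescence from viable-cell prosubstrate reduction read repeatedly during 40 h treatment at 37 C.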

[16] = A CellTox Green Cytotoxicity Assay to monitor cytotoxicity in HEK293 cells - 40 hour (AID 1224871); also: nearly all actives have a fitted effect of over 45% in size; also: potency is read from the fitted curve at half-maximal effect
How it was run: as §1

[17] = qHTS assay to identify small molecule agonists of the estrogen related receptor signaling pathway with the pleiotropic PPARgamma coactivator (PGC) from Tox21 10K library (AID 1224842); also: nearly all actives have a fitted effect of over 15% in size
How it was run: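 PGC/ERR reporter cell line, 2,000 cells per well, incubated 6 h at 37 C before 23 nL compound in DMSO was added. After 18 h at 37 C, One-Glo luminescence read following 30 min at room temperature.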

[18] = qHTS assay to identify small molecule antagonists of the estrogen related receptor (ERR) signaling pathway from Tox21 library (AID 1224848); also: nearly all actives have a fitted effect of over 50% in size; also: potency is read from the fitted curve at half-maximal effect
How it was run: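 Quantitative high-throughput format: ERR reporter cells (2,000/well) pre-incubated 6 h, treated 18 h at 37 C with compounds in DMSO alongside positive and negative controls, then read by ONE-Glo luminescence.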

[19] = qHTS assay to identify small molecule agonists of the estrogen related receptor (ERR) signaling pathway from Tox21 library (AID 1224849; calls by dose curve; also: nearly all actives have a fitted effect of over 15% in size); conditions: ERR reporter cell line, ONE-Glo luciferase, 18 h; at 92.4 µM (top of the series) unless noted
How it was run: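 Luminescent agonist read-out (One-Glo, 30-minute room-temperature incubation) following 18-hour compound treatment at 37 C of the ERR cell line, which had been plated 6 hours before dosing.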

Q: Which results are given for `O=P(Cl)(Cl)Cl`?
A: Potency [1]: inactive; Potency [2]: inactive; Potency [3]: inactive; Potency [4]: inactive; Potency [5]: inactive; Potency [6]: inactive; Potency [7]: inactive; Potency [8]: inactive; Potency [9]: inactive; Potency [10]: inactive; Potency [11]: inactive; Potency [12]: inactive; Potency [13]: inactive; Potency [14]: inactive; Potency [15]: inactive; Potency [16]: inactive

Q: For `O=S(=O)(O)F`, which Potency [1] is on record?
A: inactive

Q: What about the Potency [2] of the same compound?
A: inactive

Q: What about the Potency [3] of the same compound?
A: inactive

Q: What about the Potency [4] of the same compound?
A: inactive

Q: What about the Potency [5] of the same compound?
A: inactive

Q: And the Potency [6]?
A: inactive

Q: And the Potency [7]?
A: inactive

Q: And the Potency [8]?
A: inactive

Q: And the Potency [9]?
A: inactive

Q: What about the Potency [10] of the same compound?
A: inactive

Q: And the Potency [11]?
A: inactive

Q: What about the Potency [12] of the same compound?
A: inactive

Q: And the Potency [13]?
A: inactive

Q: And the Potency [14]?
A: inactive

Q: And the Potency [15]?
A: inactive

Q: And the Potency [16]?
A: inactive

Q: For `N#CC(C#N)=NNc1cccc(Cl)c1`, which Potency [1] is on record?
A: 35.6 µM (active)

Q: What about the Potency [2] of the same compound?
A: 6.11 µM (active)

Q: What about the Potency [3] of the same compound?
A: 6.86 µM (active)

Q: What about the Potency [4] of the same compound?
A: 2.43 µM (active)

Q: And the Potency [5]?
A: inactive

Q: And the Potency [6]?
A: 7.7 µM (active)

Q: And the Potency [17]?
A: inactive

Q: And the Potency [7]?
A: inactive

Q: And the Potency [8]?
A: 3.09 µM (active)

Q: What about the Potency [18] of the same compound?
A: 0.77 µM (active)

Q: What about the activity change, positive = activation [19] of the same compound?
A: -57.7%

Q: And the Potency [12]?
A: 19.5 µM (active)

Q: And the Potency [13]?
A: 4.9 µM (active)

Q: And the Potency [14]?
A: inactive

Q: What about the Potency [15] of the same compound?
A: 19.5 µM (active)

Q: What about the Potency [16] of the same compound?
A: 49 µM (active)

Q: With `O=[N+]([O-])c1ccc(CCl)cc1` as the compound, how does the Potency [1] read?
A: inactive

Q: What about the Potency [2] of the same compound?
A: inactive

Q: What about the Potency [3] of the same compound?
A: inactive

Q: What about the Potency [4] of the same compound?
A: inactive

Q: And the Potency [5]?
A: inactive

Q: And the Potency [6]?
A: inactive

Q: What about the Potency [17] of the same compound?
A: inactive

Q: And the Potency [7]?
A: inactive

Q: What about the Potency [9] of the same compound?
A: inactive

Q: What about the Potency [10] of the same compound?
A: inactive

Q: What about the Potency [11] of the same compound?
A: inactive

Q: What about the Potency [18] of the same compound?
A: inactive

Q: What about the Potency [12] of the same compound?
A: inactive

Q: What about the Potency [15] of the same compound?
A: inactive

Q: What about the Potency [16] of the same compound?
A: inactive

Q: Which Potency [1] does the source give for `CC(C)(C)c1ccc(OP(=O)(Oc2ccccc2)Oc2ccccc2)cc1` here?
A: inactive

Q: What about the Potency [2] of the same compound?
A: inactive

Q: And the Potency [3]?
A: inactive

Q: And the Potency [4]?
A: inactive

Q: And the Potency [5]?
A: 48.9 µM (active)

Q: What about the Potency [6] of the same compound?
A: inactive

Q: And the Potency [17]?
A: inactive

Q: And the Potency [8]?
A: inactive

Q: What about the Potency [10] of the same compound?
A: inactive

Q: And the Potency [11]?
A: inactive

Q: What about the Potency [18] of the same compound?
A: 61.5 µM (active)

Q: What about the Potency [12] of the same compound?
A: inactive

Q: And the Potency [14]?
A: inactive

Q: And the Potency [15]?
A: inactive

Q: Which Potency [1] does the source give for `CCOP(=O)(OCC)Oc1nc(Cl)c(Cl)cc1Cl` here?
A: inactive

Q: What about the Potency [2] of the same compound?
A: inactive

Q: And the Potency [3]?
A: inactive

Q: And the Potency [4]?
A: inactive

Q: What about the Potency [5] of the same compound?
A: inactive

Q: And the Potency [6]?
A: inactive

Q: And the Potency [7]?
A: inactive

Q: What about the Potency [8] of the same compound?
A: inactive

Q: What about the Potency [9] of the same compound?
A: inactive

Q: And the Potency [11]?
A: inactive

Q: And the Potency [12]?
A: inactive

Q: And the Potency [14]?
A: inactive

Q: What about the Potency [15] of the same compound?
A: inactive

Q: Which Potency [1] does the source give for `CCC(OC(C)=O)C(CC(C)NC)(c1ccccc1)c1ccccc1` (stereo not drawn) here?
A: inactive

Q: And the Potency [2]?
A: 69.2 µM (active)

Q: What about the Potency [3] of the same compound?
A: 69.2 µM (active)

Q: What about the Potency [4] of the same compound?
A: 69.2 µM (active)

Q: And the Potency [5]?
A: inactive

Q: And the Potency [6]?
A: 69.2 µM (active)

Q: And the Potency [17]?
A: inactive

Q: What about the Potency [7] of the same compound?
A: inactive

Q: What about the Potency [9] of the same compound?
A: inactive

Q: What about the Potency [10] of the same compound?
A: inactive

Q: And the Potency [11]?
A: 128 µM (active)

Q: And the Potency [18]?
A: 69.2 µM (active)

Q: And the activity change, positive = activation [19]?
A: -58.4%

Q: And the Potency [12]?
A: 62.2 µM (active)

Q: And the Potency [13]?
A: 55.4 µM (active)

Q: What about the Potency [14] of the same compound?
A: inactive

Q: What about the Potency [15] of the same compound?
A: 62.2 µM (active)

Q: What about the Potency [16] of the same compound?
A: 62.2 µM (active)
